# The supplement of paper PMC11417369
# ± gives the standard deviation of the averaged measurements. In all, about 25,000 sequences were measured (“ln(normalized median fluorescence intensity)”: median about 8.9, highest 2% from about 10 on). For the sample, the highest values were picked, then their nearest neighbours and some sequences at random.
# System: PfAP2-LT AP2 domain (GST-tagged)
# Test: gcPBM binding intensity (ln(normalized median fluorescence intensity)); higher = stronger DNA binding
# How it was run: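 Probes on an Agilent 4 × 180k array were primer-extended, double-stranded and 36 bp long, taken from intergenic genomic regions, with negative controls added. GST-tagged P. falciparum DNA-binding domains from E. coli, about 25 μg on average, were applied to the array for 1 h in 1× PBS containing 1% milk, 0.2 mg/ml BSA, 0.5% salmon testes DNA and 0.03% Triton X-100. Binding intensity, obtained after Alexa488 anti-GST antibody detection and a 488 nm scan, is the highest Masliner-normalised natural-log median intensity across replicate spots of either probe orientation.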
row,Sequence,gcPBM binding intensity (ln)
1,ATATAAATAACGTGTACACACATATGTATTTATATA [CACACA_site6520],9.12 ± 0.31
2,AAATAAAAAAAATAAAAGCAATCATAATAAAAATCT [CACACA_negctrl_site161],8.79 ± 0.46
3,ATTCATTCATATGTTACACACACACCCACCCATAAA [CACACA_site9066],9.71 ± 0.23
4,TGAAGCAAAAACAAAACACACATATAAATAAATAAA [CACACA_site3925],9.15 ± 0.52
5,AAGGTAAACGGACACACACACATACAAAAAAAAAAA [CACACA_site5961],9.77 ± 0.67
6,AATATAATGTAATATACACACATATATTTCTCTTTT [CACACA_site5451],8.95 ± 0.45
7,TATATATATAAACACACACACACATATATATATATT [CACACA_site8814],9.84 ± 0.014
8,GAATAAATTGTATTGTGTACATATAAAAGCATCTAA [XGTACX_site8271],8.8 ± 0.4
9,AAAAAAAAAAAAAACACACACACACCCACATATACA [CACACA_site2663],10.2 ± 0.16
10,TATATACATATATACACACACATATATATATATATA [CACACA_site2805],9.905 ± 0.0071
11,TCATAGTATAGACACACACACACACGCATATAAATA [CACACA_site6915],9.92 ± 0.13
12,TATAATATAAGGATCACACACAAACACCCATATATA [CACACA_site4468],9.56 ± 0.18
13,ATGCAATTATATAGTAGTACAAATTTATAAATATAC [XGTACX_site4869],8.94 ± 0.37
14,AGAACCATATATAAATGTACATGTTAATATGAATAA [XGTACX_site130],8.93 ± 0.42
15,AAAAAAAAAAAATACACACAAACACAAATTAAATAA [CACACA_site3809],9.32 ± 0.32
16,TGAACACGCACAAATACACACAAAAAAAATAAATAA [CACACA_site6257],9.31 ± 0.49
17,TTAATACCCAGACACACACACACAAAATAAAATACA [CACACA_site7968],10.1 ± 0.48
18,AAACTTGACGAACACACACACACATATATAAAAAAA [CACACA_site6494],10.1 ± 0.4
19,AGAATAAAAAGGAACACACACACACGCATATAAATA [CACACA_site7659],10.1 ± 0.39
20,TGTCTTATTTATATTACACACTATATGAAAAAATAT [CACACA_site6807],8.6 ± 0.38
21,TAGGAAAAGAAAAGCACACACATAAATAGATATATA [CACACA_site6382],9.43 ± 0.54
22,AAAAAGGATAAACACACACACACACCGATATATATA [CACACA_site8206],10.34 ± 0.099
23,TAAATACAGACATATACACACATATATATATATATA [CACACA_site4382],9.925 ± 0.0071
24,GATGATACAAAGTAATGTACATAAATACACATATTG [XGTACX_site3177],9.03 ± 0.44
